LMP1 NFkB inh = inhibitors of Epstein-Barr LMP1-induced NF-kappaB reporter; LMP1-induced NF-kappaB luciferase reporter cells, luminescence; inhibition, % at 12.5 µM; 350,000 compounds, 0.69% hits; AID 504558; in the data active means inhibition above about 41%; inconclusive means no clear call, values can overlap the other calls;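 further: 0% = neutral control wells and 100% = reference inhibitor control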
TROY NFkB inh = blocks TROY-dependent signaling in reporter cells; 360,000 compounds, 0.98% hits; Q293 LMP1-TROYcd NF-kB luciferase reporter, 4 h; AID 1347056; inhibition, % at 10 µM;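 active means compounds whose plate-normalised and pattern-corrected inhibition of the luciferase reporter signal at the single screening dose is 50% or more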
TWEAK Fn14 block = inhibitors of TWEAK-Fn14 interaction signaling; inhibition, % at 10 µM; TWEAK-stimulated Fn14 reporter cells, luciferase luminescence, 8 h; 360,000 compounds, 2% hits; in the data active means inhibition above about 50%
Shn3 inh set2 = Schnurri-3 reporter inhibition in Clone20 osteoblasts | inhibition, % at 12.5 µM | Clone20 osteoblast Shn3 3'UTR firefly luciferase, 24 h | 360,000 compounds, 0.52% hits | AID 588674;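 active means mean inhibition of at least 75% with every replicate also reaching 75%; inconclusive means mean inhibition at least 75% but some replicate below; inactive means mean inhibition below 75%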;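 further: 0% = median of neutral control wells and 100% = pilot-screen positive control compound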
Peg3 promoter = reduces Peg3 promoter-driven luciferase expression in HeLa. HeLa PEG-Prom luciferase reporter, luminescence, overnight. inhibition, % at 20 µM. 360,000 compounds, 1.7% hits. AID 588405;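 active means inhibition of at least 50% at 20 µM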
TRPM1 prom inh = reduces MITF-dependent TRPM1 promoter luciferase signal | 330,000 compounds, 0.83% hits | SK-MEL-5 TRPM1 promoter luciferase, 24 h | inhibition, % at 12.5 µM;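 active means mean inhibition across replicates of 60% or more, whatever share of single replicates reaches that level; inconclusive means some that reach 60%, reason not given; inactive means mean inhibition across replicates below 60%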
* marks the source's active call; other numbers are inactive results; ? = inconclusive; / = no result shown. The list is not random: actives were taken first. Their share in the collection is about 4.1%.

SMILES	LMP1 NFkB inh	TROY NFkB inh	TWEAK Fn14 block	Shn3 inh set2	Peg3 promoter	TRPM1 prom inh
CC(C)(C)S(=O)N1Cc2cc(C(=O)NCC(F)(F)F)nc(-c3cccc(-c4cccc(F)c4)c3)c2[C@@H]1CCO (stereo partly specified)	/	7	53*	25	69*	/
COc1ccc(CCNC(=O)CN2C(=O)COc3ccc(S(=O)(=O)N4CCOCC4)cc32)c(OC)c1	3	-3	-1	-5	12	-1
CC(=O)C1=C(C)Nc2ncnn2C1c1ccccc1 (stereo unspecified)	-6	2	3	17	-5	9
CC(C)C(NC(=O)C(NC(=O)C1O[C@@H]2OC(C)(C)O[C@@H]2[C@H]2OC(C)(C)O[C@@H]12)C(C)C)C(=O)O (stereo partly specified)	0	0	5	6	1	-7
O=C(COC(=O)c1ccccc1)NCCCCc1ccccc1	-1	-32	15	15	-4	/
Cc1cccc(/C=C/C(=O)c2ccc([N+](=O)[O-])o2)c1	-89	23	61*	22	101*	/
CCN(CC)S(=O)(=O)c1ccc2[nH]c(=O)cc(C(=O)NCc3ccccc3)c2c1	-2	4	23	-20	32	5
CCOC(=O)c1c(N)sc(C(=O)Nc2ccc3c(c2)OCO3)c1C	28	42	79*	9	21	-2
C[C@]12CC[C@H]3[C@@H](CCC4=CC(=O)CC[C@@]43C)[C@@H]1CC[C@@H]2C(=O)CO	66*	6	-1	4	31	6
CCCCCCCCCCOC(=O)Cn1c(COc2ccccc2)[n+](C)c2ccccc21	29	43	70*	?	100*	11
CC1(c2nnnn2-c2ccc3c(c2)OCCO3)CCC(=O)N1Cc1cccnc1 (stereo unspecified)	/	57*	79*	/	/	/
CCc1cccc(C)c1NC(=S)N(CCN(C)C)Cc1cccs1	-5	-7	8	-56	16	-7
O=C(/C=C/c1cccc(Cl)c1)NNC(=O)c1ccncc1	11	-4	0	3	21	4
CCCCNC(=O)C1(C)CCN1C(=O)c1ccc2c(c1)C(C)(C)CCC2(C)C (stereo unspecified)	/	0	4	2	9	/
COc1ccccc1N1C(=O)C=C(Sc2nc(C)cc(C)n2)C1=O	/	-2	11	-6	87*	/
COc1ccccc1CNc1nc(NCc2ccccc2F)c2sccc2n1	/	58*	90*	66	36	/
CN=C1SC(CC(=O)Nc2ccc(F)cc2F)C(=O)N1/N=C/c1ccc(OC(F)F)c(OC)c1 (stereo unspecified)	20	5	4	83*	22	9
CC[n+]1c(/C=C/c2ccc(N(C)C)cc2)ccc2ccccc21	52*	74*	71*	?	49	90*
CC1CCCC(N2CCN(S(=O)(=O)c3ccccc3)CC2)C1 (stereo unspecified)	-7	-20	25	9	7	11
COc1ccc(CNc2ncnc3c2[nH]c2ccccc23)cc1	/	44	46	89*	32	/
COC(=O)c1[nH]c2ccc(C)cc2c1NC(=O)C(C)N1CCN(C2CCCCC2)CC1 (stereo unspecified)	-1	/	12	-7	-28	0
Oc1cccc(NC(=S)Nc2ccc(SC(F)F)cc2)c1	-4	-16	-1	-1	-136	-18
CCN1CCN(c2ncnc3c2cnn3-c2ccc(Cl)cc2)CC1	-21	41	9	-40	-273	-43
COc1cc(OC)cc(C(=O)NC(C(=O)Nc2ccc3c(c2)OCCO3)C(C)C)c1 (stereo unspecified)	-1	52*	56*	-13	-102	-17
COc1ccccc1N(C)S(=O)(=O)c1ccc(C(=O)OCC(=O)NCCC2=CCCCC2)cc1	-1	31	54*	-62	8	17
Cc1ccnc(NC(=O)Cc2ccc(-c3ccccc3)cc2)c1	-335	41	48	-435	98*	-46
O=C(CSc1ncccc1-c1nc2ccccc2[nH]1)NC1CC1	9	55*	53*	1	-2	-5
N#CCCC(CCC#N)C1=NCCc2ccccc21	0	-2	-1	-12	13	-2
Cc1cc(C)nc(Sc2ncnc3c2oc2ccccc23)n1	9	-31	56*	-44	-71	-7

From PubChem BioAssay
